Results published in PubChem BioAssay AID2685 (National Center for Advancing Translational Sciences (NCATS), 2010).
The campaign covered roughly 320,000 compounds. About 2,100 (0.66%) were called active. Inconclusive results (about 53%) are left out. The sample holds actives, similar compounds and a random draw of the others, so the mix is not that of the screen. Calls follow the shape of the dose curve; as a rule, active = well fitted inhibition curve with a large enough effect in the signal ratio, with a control signal flat (not every such curve was filed as active); inconclusive = small, poorly fitted or top-dose-only effect, or effect the other way, or a change in a side signal; inactive = flat fitted curve, though single readings scatter; the % refers to the signal ratio. Where a SMILES comes first, the peptide text is derived from it. [ ]: non-standard residue; d: D form. The star is where a group is joined. ξ: configuration not given here. ξF = NC(Cc1ccccc1)C(=O)O; Cbz = O=C(OCc1ccccc1)*
Potency is read from the fitted curve at half-maximal effect.

Experiment: qHTS Assay for Lipid Storage Modulators in Drosophila S3 Cells;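 as to cell number change: cells counted by Cell Tracker Red CMTPX staining in the red channel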
Conditions: BODIPY lipid droplet fluorescence, 18-24 h, cells fed with added oleic acid; cell number change: measured here: cell count max response; series mostly up to 46.1 µM
Summary of the method: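 Laser-scanning cytometry quantifies lipid droplet accumulation (500–530 nm total intensity; droplet/cell object ratio) in oleic acid-fed (400 uM added) Drosophila S3 cells treated with a concentration series. 20 uM Triacsin C defined 100% inhibition.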
For COc1ccc(CCNC(=O)CCCOc2cccc(C)c2C)cc1OC, the Potency was 6.51 µM (active) and the cell number change was -23.6%. For COC(=O)c1ccccc1Oc1ccc(NC(=O)CCCl)cc1, the Potency was “inactive” and the cell number change was -3.28%. With CCc1ccc(-n2c(C)cc(/C=N/NC(=O)OC)c2C)cc1 the Potency was “inactive” and the cell number change was -6.79%. With CCOC(=O)CN1C(=O)SC(Nc2ccc(C)cc2)C1=O (stereo not drawn) the Potency was “inactive” and the cell number change was 0.723%. In the case of Cc1cnc(C(=O)OCC(=O)NCCCc2ccccc2)cn1, the Potency is reported as 5.17 µM (active) and the cell number change is reported as -37.4%. With O=c1[nH]c2ccccc2nc1C(Cl)c1ccccc1 (stereo not drawn) the Potency was “inactive” and the cell number change was 23.2%. For O=C1NCCN1C(=O)c1cccc(Cl)c1, the Potency was “inactive” and the cell number change was 4.49%. For Cc1cccc(C)c1NC(=O)CS(=O)CC(=O)NCC1OCCc2ccccc21 (stereo not drawn), the Potency was “inactive” and the cell number change was 9.92%. With CCc1ccc(-c2ccc(SCc3ccccn3)nn2)cc1 the Potency was “inactive” and the cell number change was -1.78%. In the case of O=C(COC(=O)c1cc2ccccc2o1)c1ccccc1, the Potency is reported as “inactive” and the cell number change is reported as -6.43%. In the case of O=C1Nc2ncccc2OC1CCO (stereo not drawn), the Potency is reported as 25.9 µM (active) and the cell number change is reported as -19.3%. In the case of CCOC(=O)CNC(=O)C(Cc1ccccc1)NC(=O)OCc1ccccc1 (stereo not drawn) (Cbz-[ξF]-Gly-OEt), the Potency is reported as “inactive”. In the case of CCn1nc(NS(=O)(=O)c2ccccc2)c2cc3cccc(C)c3nc21, the Potency is reported as “inactive” and the cell number change is reported as -3.04%. With O=C(c1ccc(F)c(F)c1)N1CCCc2ccccc21 the Potency was “inactive” and the cell number change was 4.4%. With COC(=O)c1ccncc1C(=O)Nc1ccc(Oc2ncc(C(F)(F)F)cc2Cl)cc1 the Potency was “inactive” and the cell number change was -10.1%. In the case of COc1ccccc1N(/N=C1\Sc2ccccc2C1=O)C(C)=O, the Potency is reported as 16.4 µM (active) and the cell number change is reported as 3.61%. In the case of O=C(CSc1ccccn1)N1CCOCC1, the Potency is reported as “inactive” and the cell number change is reported as -9.67%. With CC1CN(C(=O)c2cccc(C(=O)N3CC(C)OC(C)C3)c2)CC(C)O1 (stereo not drawn) the Potency was 18.4 µM (active) and the cell number change was 7.82%. For O=C(CSc1nnc(-c2cccnc2)n1CCN1CCCCC1)Nc1cccc(Cl)c1, the Potency was “inactive” and the cell number change was 11.7%. For Cc1ccccc1NS(=O)(=O)c1ccc(OCC(=O)NCc2ccccn2)cc1, the Potency was “inactive” and the cell number change was 6.59%. With CCOC(=O)c1ccc(NS(=O)(=O)c2c(C)[nH]c(C)c2C(=O)N2CCCCC2)cc1 the Potency was “inactive”. With COc1ccc(NC(=O)Nc2ccc(CC(=O)O)cc2)cc1 the Potency was 0.116 µM (active) and the cell number change was -22.2%. For COC(=O)c1ccc(-c2ccc(/C=N/N3C(=O)C4C5C=CC(CC5)C4C3=O)o2)cc1 (stereo not drawn), the Potency was “inactive” and the cell number change was 10.1%. In the case of CC(C)N(C(=O)CSc1nnc(NC(=O)c2cccs2)s1)C(C)C, the Potency is reported as “inactive” and the cell number change is reported as -20.6%. In the case of COC(=O)c1c(NC(=O)c2ccccc2OC)sc(C(=O)N2CCOCC2)c1C, the Potency is reported as “inactive” and the cell number change is reported as 4.76%. In the case of O=c1cc(NCc2ccco2)[nH]c(=O)n1-c1ccc(Br)cc1, the Potency is reported as “inactive” and the cell number change is reported as -12.2%. With Cc1ccc(N(C)S(=O)(=O)c2c[nH]c3ccc([N+](=O)[O-])cc23)cc1 the Potency was “inactive” and the cell number change was 2.95%. With O=C1C2CCCN2C(c2cccs2)N1c1ccc(F)cc1 (stereo not drawn) the Potency was “inactive” and the cell number change was -1.44%. With CC(=O)Nc1sc(NC(=O)c2ccc([N+](=O)[O-])cc2)nc1-c1cccs1 the Potency was “inactive” and the cell number change was 7.62%. With CCCOc1ccc(C2NC(=O)CCC2[N+](=O)[O-])cc1 (stereo not drawn) the Potency was “inactive” and the cell number change was -7.92%. For COc1cc2ccccc2cc1C(=O)NC(=S)Nc1cccc(C(=O)O)c1, the Potency was “inactive” and the cell number change was 12.5%. For O=C(CSC1=NCCS1)N1CCN(c2ccc(Cl)cc2)CC1, the Potency was “inactive” and the cell number change was 1.49%. In the case of COC(CCN(C)C)(c1ccccc1)c1ccccc1, the Potency is reported as 0.184 µM (active) and the cell number change is reported as -3.67%. In the case of COC(=O)c1c(NC(=O)c2ccco2)sc(C(=O)N2CCCC2)c1C, the Potency is reported as “inactive” and the cell number change is reported as -26.3%. With COc1ccc(S(=O)(=O)N(C)c2ccc(C(=O)N3CCCCC3)cc2)cc1 the Potency was “inactive”. In the case of CCOC(=O)c1n[nH]c(=O)c2ccccc12, the Potency is reported as “inactive” and the cell number change is reported as -14.5%. In the case of COC(=O)C1=CN(c2cccc(C(F)(F)F)c2)C=C(C(=O)OC)C1c1ccc(O)c(OC)c1, the Potency is reported as “inactive” and the cell number change is reported as -17.2%. With CCOc1ccc(NS(=O)(=O)c2c(C)nc3sccn3c2=O)cc1 the Potency was “inactive” and the cell number change was -0.288%. For O=C(Nc1nc(-c2cccs2)cs1)c1ccc([N+](=O)[O-])o1, the Potency was 2.06 µM (active) and the cell number change was -9.47%. In the case of C[n+]1ccccc1/C=C1\Sc2ccccc2N1CCO, the Potency is reported as “inactive” and the cell number change is reported as -1.06%. For COC(=O)C(C)Sc1nnc(SC(C)C(=O)OC)s1 (stereo not drawn), the Potency was “inactive” and the cell number change was 26.4%. With COc1cc(C(=O)OCC(=O)N2CCCCC2C)cc(NC(=O)c2cccs2)c1OC (stereo not drawn) the Potency was “inactive” and the cell number change was 7.36%. In the case of O=C(Nc1cccc(C(F)(F)F)c1)c1cccnc1N1CCCC1, the Potency is reported as “inactive”. In the case of COc1ccccc1N1CCN(CC(=O)Nc2ccnn2C2CCCC2)CC1, the Potency is reported as “inactive” and the cell number change is reported as 1.72%. In the case of COCCN1CN=C(Nc2nc(C)c3ccc(C)cc3n2)NC1, the Potency is reported as “inactive” and the cell number change is reported as 3.94%. For CCn1cc([N+](=O)[O-])c(C(=O)Nc2nc(-c3ccc(C)cc3)c(C)s2)n1, the Potency was 4.61 µM (active) and the cell number change was 18.4%.
